Consider six compounds from publication PMC11062922 (Nature Chemical Biology, 2023).

What is called EC50 is the concentration giving half of the maximal effect.

The test system of one experiment is IGF1R. Further details: species or system human, MV4-11 + K-562 + COLO205 + SK-N-BE2 + OVCAR-8. Conditions: read-out: apparent Kd, compound concentrations: 100 nM and 1000 nM (sheet 'Samples'), n = 1.
The test system of the next experiment is INSR. More on the design: species or system human, MV4-11 + K-562 + COLO205 + SK-N-BE2 + OVCAR-8. Conditions: read-out: apparent Kd, compound concentrations: 100 nM and 1000 nM (sheet 'Samples'), n = 1.
For the next experiment, the system named is NEK2. More on the design: species or system human, MV4-11 + K-562 + COLO205 + SK-N-BE2 + OVCAR-8. Particulars: read-out: apparent Kd, compound concentrations: 100 nM and 1000 nM (sheet 'Samples'), n = 1.
For another experiment, the system named is HSP90B1. Further details: species or system human, MV4-11 + K-562 + COLO205 + SK-N-BE2 + OVCAR-8. Particulars: read-out: apparent Kd; compound concentrations:100 nM and 1000 nM (sheet 'Samples'); n = 1.
A further experiment concerns TESK2. More on the design: species or system human, MV4-11 + K-562 + COLO205 + SK-N-BE2 + OVCAR-8. Conditions: read-out: apparent Kd; compound concentrations:100 nM and 1000 nM (sheet 'Samples'); n = 1.
The subject of a further experiment is ADCK1. Particulars: compound concentrations:3nM, 10nM, 30nM, 100nM, 300nM, 1000nM, 3000nM, 30000nM,R2:0.94101841538293196,slope:0.49878905871205997,EC50 Standard Error, by the legend:Standard error of the EC50 estimation as provided by the drc package.
The next experiment has as its system CSNK2A1;CSNK2A3. Particulars: compound concentrations:3nM, 10nM, 30nM, 100nM, 300nM, 1000nM, 3000nM, 30000nM,R2:0.95393018675228303,slope:1.4690097586887201,EC50 Standard Error, by the legend:Standard error of the EC50 estimation as provided by the drc package.
The test system of another experiment is CSNK2A2. Conditions: compound concentrations:3nM, 10nM, 30nM, 100nM, 300nM, 1000nM, 3000nM, 30000nM,R2:0.98972333089258602,slope:1.29833762231974,EC50 Standard Error, by the legend:Standard error of the EC50 estimation as provided by the drc package.
The test system of another experiment is CSNK2B. Conditions: compound concentrations:3nM, 10nM, 30nM, 100nM, 300nM, 1000nM, 3000nM, 30000nM,R2:0.92635600361285697,slope:3.98443256783656,EC50 Standard Error, by the legend:Standard error of the EC50 estimation as provided by the drc package.
A further experiment has as its system EIF3J. Conditions: compound concentrations:3nM, 10nM, 30nM, 100nM, 300nM, 1000nM, 3000nM, 30000nM,R2:0.88928942104591402,slope:1.5975809400026999,EC50 Standard Error, by the legend:Standard error of the EC50 estimation as provided by the drc package.
A further experiment has as its system IRAK3. Conditions: compound concentrations:3nM, 10nM, 30nM, 100nM, 300nM, 1000nM, 3000nM, 30000nM,R2:0.92660925835613905,slope:0.92534849669637798,EC50 Standard Error, by the legend:Standard error of the EC50 estimation as provided by the drc package.
Another experiment has as its system NQO2. Particulars: compound concentrations:3nM, 10nM, 30nM, 100nM, 300nM, 1000nM, 3000nM, 30000nM,R2:0.94793507341518402,slope:1.3847657393086299,EC50 Standard Error, by the legend:Standard error of the EC50 estimation as provided by the drc package.
The subject of a further experiment is CIT. Further details: species or system human, MV4-11 + K-562 + COLO205 + SK-N-BE2 + OVCAR-8. Conditions: compound concentrations:0.3nM, 1nM, 3nM, 10nM, 30nM, 100nM, 300nM, 1000nM,R2:0.97918771846363795,slope:1.88206182244377,EC50 Standard Error, by the legend:Standard error of the EC50 estimation as provided by the drc package.
Another experiment concerns MOB1A. Further details: species or system human, MV4-11 + K-562 + COLO205 + SK-N-BE2 + OVCAR-8. Conditions: compound concentrations:0.3nM, 1nM, 3nM, 10nM, 30nM, 100nM, 300nM, 1000nM,R2:0.920591021551731,slope:1.01230388230399,EC50 Standard Error, by the legend:Standard error of the EC50 estimation as provided by the drc package.
Another experiment deals with PKN2. Further details: species or system human, MV4-11 + K-562 + COLO205 + SK-N-BE2 + OVCAR-8. Particulars: compound concentrations:0.3nM, 1nM, 3nM, 10nM, 30nM, 100nM, 300nM, 1000nM,R2:0.99284498309618197,slope:1.0925759067996901,EC50 Standard Error, by the legend:Standard error of the EC50 estimation as provided by the drc package.
The test system of another experiment is PRKACA. Further details: species or system human, MV4-11 + K-562 + COLO205 + SK-N-BE2 + OVCAR-8. Particulars: compound concentrations:0.3nM, 1nM, 3nM, 10nM, 30nM, 100nM, 300nM, 1000nM,R2:0.96854382612038603,slope:0.55494475064464099,EC50 Standard Error, by the legend:Standard error of the EC50 estimation as provided by the drc package.
The subject of the next experiment is PRKACB. Further details: species or system human, MV4-11 + K-562 + COLO205 + SK-N-BE2 + OVCAR-8. Conditions: compound concentrations:0.3nM, 1nM, 3nM, 10nM, 30nM, 100nM, 300nM, 1000nM,R2:0.87991730549407599,slope:0.899687988537484,EC50 Standard Error, by the legend:Standard error of the EC50 estimation as provided by the drc package.
A further experiment deals with PRKCB. More on the design: species or system human, MV4-11 + K-562 + COLO205 + SK-N-BE2 + OVCAR-8. Particulars: compound concentrations:0.3nM, 1nM, 3nM, 10nM, 30nM, 100nM, 300nM, 1000nM,R2:0.978843793099339,slope:1.0046603573044399,EC50 Standard Error, by the legend:Standard error of the EC50 estimation as provided by the drc package.
Another experiment has as its system PRKCD. Further details: species or system human, MV4-11 + K-562 + COLO205 + SK-N-BE2 + OVCAR-8. Conditions: compound concentrations:0.3nM, 1nM, 3nM, 10nM, 30nM, 100nM, 300nM, 1000nM,R2:0.97536342523711195,slope:1.1087330186118201,EC50 Standard Error, by the legend:Standard error of the EC50 estimation as provided by the drc package.
A further experiment has as its system PRKCQ. More on the design: species or system human, MV4-11 + K-562 + COLO205 + SK-N-BE2 + OVCAR-8. Conditions: compound concentrations:0.3nM, 1nM, 3nM, 10nM, 30nM, 100nM, 300nM, 1000nM,R2:0.97430848163672201,slope:0.92336588926382501,EC50 Standard Error, by the legend:Standard error of the EC50 estimation as provided by the drc package.

Like-named read-outs stand apart in the source and are kept apart here.

`COc1ccc(Nc2ncc(C#N)c(Nc3ccccc3C(N)=O)n2)cc1N1CCN(C)CC1.Cl` [GSK1558669A]: the potency estimated from few doses in the experiment with IGF1R (CATDS: 6.9220248980982396E-3) was 752 nM; in the experiment with INSR (CATDS: 7.0439666537016601E-3), 692 nM; with NEK2 (CATDS: 6.7574361761292799E-3), 849 nM.

For `Cc1cccc(-c2nc(Nc3ccncc3)c3sccc3n2)n1` [GW869641X], the potency estimated from few doses with HSP90B1 is 1250 nM; with TESK2, 1880 nM.

On to Entospletinib, for which the 50% effective concentration (EC50) with ADCK1 was 16400 nM; in the experiment on CSNK2A1;CSNK2A3 it was 1590 nM; in the experiment with CSNK2A2, 1310 nM; in the experiment with CSNK2B, 941 nM; in the experiment on EIF3J it was 1610 nM; in the experiment with IRAK3, 4710 nM. Further, the concentration for a half-maximal effect (EC50) in the experiment with NQO2 is 295 nM. In addition, the Kd is 10500 nM in the experiment on ADCK1 (read-out: apparent Kd); 1590 nM with CSNK2A1;CSNK2A3 (read-out: apparent Kd); 1310 nM in the experiment on CSNK2A2 (read-out: apparent Kd); 941 nM in the experiment on CSNK2B (read-out: apparent Kd); 1610 nM in the experiment with EIF3J (read-out: apparent Kd); 2030 nM with IRAK3 (read-out: apparent Kd). Further, the Kd in the experiment on NQO2 (read-out: apparent Kd) is 131 nM.

For the compound `CCn1c(-c2nonc2N)nc2c(C#CC(C)(C)O)nc(OCCN)cc21.CCn1c(-c2nonc2N)nc2c(C#CC(C)(C)O)nc(OCCN)cc21.Cl.Cl` [GSK902056A], the potency estimated from few doses in the experiment on HSP90B1 was 769 nM. The EC50 with CIT was 279 nM; in the experiment with MOB1A, 223 nM; in the experiment with PKN2, 401 nM; with PRKACA, 230 nM; in the experiment on PRKACB, 145 nM; in the experiment on PRKCB, 410 nM. Besides, the EC50 is 124 nM in the experiment on PRKCD and 58.7 nM with PRKCQ. Further, the Kd with CIT (read-out: apparent Kd) is 279 nM; in the experiment on MOB1A (read-out: apparent Kd) it was 223 nM; in the experiment on PKN2 (read-out: apparent Kd) it was 401 nM; in the experiment on PRKACA (read-out: apparent Kd) it was 212 nM; in the experiment on PRKACB (read-out: apparent Kd), 145 nM; with PRKCB (read-out: apparent Kd), 401 nM. The Kd with PRKCD (read-out: apparent Kd) was 124 nM; in the experiment on PRKCQ (read-out: apparent Kd) it was 58.7 nM.

Take `Cn1ncc2c(N)ncnc21` [SKF-18267]: the potency estimated from few doses in the experiment with IGF1R (CATDS: 4.3813441316225901E-3) is 1080 nM; in the experiment with INSR (CATDS: 4.5573832930641796E-3), 986 nM; with NEK2 (CATDS: 4.6073088162857699E-3) it was 964 nM.

Take `Nc1nc(Nc2ccccc2)cc(-c2ccc3c(N)n[nH]c3c2)n1` [GSK2225749A]: the potency estimated from few doses in the experiment with TESK2 was 1620 nM.
